The source of these data is PubChem BioAssay AID720517 (National Center for Advancing Translational Sciences (NCATS), 2013).

This assay is described as follows: qHTS for Inhibitors of Cell Surface uPA Generation: FP59 Counterscreen for Cherry-picked Compounds. Particulars: FP59 anthrax toxin cytotoxicity counterscreen, cells; series mostly up to 115 µM.

Results filed as inconclusive are left out. A call without a number means that no potency is given here. Active and inactive are the calls of the source. The call rests on the fitted dose curve; in most records, active means well fitted activation curve with a large enough effect; inconclusive means small, poorly fitted or top-dose-only effect; inactive means flat fitted curve, though single readings scatter.

For `C#CCN1C=C(C(=O)OCC)C(C)NS1(=O)=O` (stereo unspecified), the Potency entry is “inactive”. For `CN(C)C(=O)NC(NC(=S)Nc1ccccc1)C(Cl)(Cl)Cl` (stereo unspecified) the value was “inactive”; for `COc1ccc(-c2cc3nc(-c4ccccc4)cc(N4CCCC(O)C4)n3n2)cc1` (stereo unspecified), “inactive”.

As for `Cc1ccn(CCC(=O)N2CCc3ccccc32)n1`, the Potency result was “inactive”. As for `O=c1[nH]c2ccccc2cc1CN(CC1CCCO1)S(=O)(=O)c1ccccc1` (stereo unspecified), the entry is “inactive”; as for `Cc1[nH]c(=O)[nH]c(=O)c1S(=O)(=O)N1CCCc2ccccc21`, “inactive”. For `CC(C)(C)OC(=O)N(Cc1ccccc1)Cc1ccccc1OCc1cccc(NC(=O)C2CC2)c1` the value was “inactive”; for `CCCN1CCN(C(=O)CCCn2c(C)c3cnn(-c4ccccc4)c(=O)c3c2C)CC1`, “inactive”; for `COc1ccccc1C(=O)Nc1cccc(C(=O)c2ccccc2)c1`, “inactive”. For `COc1cccc(NC(=O)CN(C)C(=O)c2csc3c2CCCC3)c1` the value was “inactive”; for `CC(=O)c1ccc2c(c1)c1ccccc1n2CC(C)C`, “inactive”.
